This is a sample that favours compounds with a hit; in the whole collection about 9.4% have one here.
SMN2 splice enh: SMN2 splice variant enhancement; 2.8% of 210,000 active; Potency, µM (highest dose often 46.1 µM), for inactives: at the top dose activity change, positive = activation, hits mostly activators; AID 1458; HEK293 SMN2-luciferase splicing reporter, luminescence, 30-36 h; note: % of control where 0% means no effect; nearly all actives have a fitted effect of over 55% in size
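HEK293 cells carry an SMN2 […]–luciferase reporter in which exon 7 inclusion puts luciferase in frame. Cells were plated 10-12 h before compound addition, then incubated 30-36 h at 37C. ONE-Glo luminescence was read; sodium butyrate at 4.5 mM final served as control.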
ELG1 genotoxic: inducers of genotoxicity in HEK293T ELG1-luciferase cells | 1.3% of 330,000 active | HEK293T ELG1-luciferase reporter, luminescence, 16 h | Potency, µM (highest dose often 46 µM), inactives show at the top dose activity change, positive = activation, most hits filed as activators | AID 504466; note: % of control where 0% means no effect; nearly all actives have a fitted effect of over 60% in size
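Reporter readout depends on ELG1 protein level, which increases with genetic stress. After 16 hr compound exposure at 37 °C, luciferase activity was quantified using ONE-Glo.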
ELG1 repair inh: ELG1-dependent DNA repair inhibition. HEK293T ELG1-luciferase reporter, luminescence, 16 h; DNA damage induced by 5-fluorouridine. 2.3% of 330,000 active. Potency, µM (highest dose often 46.1 µM), inactives show at the top dose activity change, negative = inhibition, actives largely listed as inhibitors; note: % is set by controls: 0 for no effect and ±100 for the full control effect; nearly all actives have a fitted effect of over 55% in size
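HEK293T cells expressing luciferase-tagged ELG1 (2,000/well) received 5-Fluorouridine plus compound or DMSO for 16 hr at 37 °C. Luciferase was read by ONE-Glo luminescence after 30 min at room temperature.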
Rab9 prom act: Rab9 promoter activation; Huh7 Rab9 promoter-luciferase reporter, luminescence, 24 h; Potency, µM (doses to about 9.22 µM), for inactives: at the highest dose activation, negative = inhibition, actives largely listed as activators; 2.8% of 320,000 active; AID 485297; note: % of control where 0% means no effect; nearly all actives have a fitted effect of over 60% in size
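Huh7 cells stably carrying Rab9 promoter–luciferase reporter, plated 1500 cells/well, compound added after 2 h and incubated 24 h at 37 °C; luciferase luminescence then read after 10 min with detection reagent.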
FLuc counter: counter-screen for miR-21 project: firefly luciferase inhibitors or activators | 6.9% of 360,000 active | purified FLuc, Km substrates, luminescence inhibition | Potency, µM (series often up to 57.5 µM), inactives show at the top dose activity change, negative = inhibition, usual class: inhibitors | P08659 | AID 588342;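 note: plate controls were vehicle for no effect and reference inhibitor for full effect; nearly all actives have a fitted effect of over 55% in size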
Target sequence (P08659 whole entry, looked up): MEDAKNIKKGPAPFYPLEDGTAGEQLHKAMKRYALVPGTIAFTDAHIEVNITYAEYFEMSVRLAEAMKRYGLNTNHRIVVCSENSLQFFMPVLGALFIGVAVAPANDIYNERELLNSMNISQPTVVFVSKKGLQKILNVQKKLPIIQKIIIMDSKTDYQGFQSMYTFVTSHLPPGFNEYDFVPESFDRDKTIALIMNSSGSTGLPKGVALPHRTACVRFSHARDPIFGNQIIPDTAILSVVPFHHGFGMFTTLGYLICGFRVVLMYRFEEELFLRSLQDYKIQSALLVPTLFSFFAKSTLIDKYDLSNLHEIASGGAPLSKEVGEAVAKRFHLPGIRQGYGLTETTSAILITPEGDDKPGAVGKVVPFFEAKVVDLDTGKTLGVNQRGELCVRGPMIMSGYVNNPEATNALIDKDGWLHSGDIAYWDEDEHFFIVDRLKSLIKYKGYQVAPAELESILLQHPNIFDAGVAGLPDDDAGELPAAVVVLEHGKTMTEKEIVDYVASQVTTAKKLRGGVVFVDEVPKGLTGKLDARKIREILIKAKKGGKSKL
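Biochemical qHTS of compounds, final roughly 60 µM downward over six points, against 10 nM purified firefly luciferase using Km concentrations of substrates (10 uM D-luciferin, 10 uM ATP) in Tris acetate pH 7.5 buffer; luminescence output.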
NPC1 promoter act: activates the NPC1 promoter; Huh7 NPC1 promoter luciferase reporter, 24 h; Potency, µM (doses to about 9.22 µM), inactives show at the top dose activation, actives largely listed as activators; 2.4% of 320,000 active; AID 485313; note: % of control where 0% means no effect; nearly all actives have a fitted effect of over 60% in size
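Luciferase expression driven by the NPC1 promoter was measured in stably transfected Huh7 cells after a 24 h compound incubation, using a luciferase reagent and a luminescence read.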
An asterisk follows results filed as active; u = inconclusive; x = not tested or not shown; [ ] = dose if it differs, or a comment. Calls come from the whole dose curve; as a rule, active = well fitted curve in the direction sought with a large enough effect; inconclusive = small, poorly fitted or top-dose-only effect, or another doubt; inactive = no such curve, though single readings can be large; an effect the other way counts as inactive or inconclusive. Potency is the fitted concentration of half-maximal effect.

SMILES	SMN2 splice enh	ELG1 genotoxic	ELG1 repair inh	Rab9 prom act	FLuc counter	NPC1 promoter act
CC(CNC(=O)c1ccc2nc(Cc3ccccc3)oc2c1)c1ccccc1 (stereo not drawn)	x	x	x	x	-3.1%	x
CC(C)c1cccc(C(C)C)c1NS(=O)(=O)c1cccs1	1.3%	x	x	x	-2.2%	x
Cc1cccc(-n2c(=S)[nH]c3sc4c(c3c2=O)CCc2ccccc2-4)c1	-8.4%	-11.5%	u	3.6%	7.57µM*	-0.3%
C=CCOC(=O)NC(c1ccc(F)c(F)c1)C(C(=O)CCl)C(=O)OC (stereo not drawn)	3.2%	x	x	x	x	x
O=C(C1CC1)N1CCN(c2nc3ccccc3s2)CC1	u	u	u	2.24µM*	21.3µM*	2.82µM*
COc1ccc(NC(=O)C2CCC(CNS(=O)(=O)c3ccc4c(c3)C(C)(C)C(=O)N4C)CC2)cc1 (stereo not drawn)	x	x	x	x	2.6%	x
CC(C)CSc1nnc2c3ccccc3n(C)c2n1	x	u	u	5.9%	10.7µM*	18.3%
Cc1ccc(C)c2[nH]c(=O)c(C(c3nnnn3C(C)(C)C)N3CC=C(c4ccc(F)cc4)CC3)cc12 (stereo not drawn)	-21.7%	-7.0%	7.31µM*	-1.1%	-1.1%	-1.7%
CC(C)(C)NC(=S)NCCc1ccccc1	x	u	u	1.78µM*	10.7µM*	3.16µM*
C=C(C)CSc1nc2c(c(=O)[nH]c(=O)n2C)n1Cc1ccccc1	x	5.7%	u	-9.7%	-5.0%	-10.3%
CCN(C(=O)COC(=O)c1c2c(nc3ccccc13)/C(=C/c1ccccc1)CC(C)C2)C1CCS(=O)(=O)C1 (stereo not drawn)	-16.0%	-11.0%	6.51µM*	-10.2%	5.9%	-6.3%
O=C(CSc1nc2ccccc2o1)N/N=C/c1ccccc1	-3.6%[1.84 µM]	16.3%	u	1.5%	-1.5%	-2.3%
CC(C)Oc1ccc(C(=O)Nc2ccc3oc(-c4ccncc4)nc3c2)cc1	6.6%	x	x	x	-19.4%	x
O=C(N/N=C/c1ccccc1[N+](=O)[O-])c1cccs1	x	u	u	2.51µM*	6.75µM*	u
O=C(NCCc1ccccc1)c1c(F)cccc1F	x	u	u	1.41µM*	16.9µM*	1.58µM*
CC(=O)Nc1ccc(S(=O)(=O)NC2=NCN(C(C)C)CN2)cc1	15.4%	x	x	x	-2.4%	x
N#Cc1cc2c(=O)n3ccccc3nc2n(-c2nnc(SCc3ccccc3Cl)s2)c1=O	-2.5%	x	x	x	-0.8%	x
COc1ccc(CN2CCN(c3nc4ccccc4s3)CC2)cc1	x	6.3%	u	u	u	23.9%
CCn1c(CN2CCCCC2)nc2cc(NC(=O)c3cc(OC)c(OC)c(OC)c3)ccc21	x	x	x	x	-0.8%	x
c1ccc(Nc2nc(-c3ccccc3)nc3ccccc23)cc1	x	-7.0%	-9.7%	-3.7%	-9.2%	-0.6%
COc1ncc2nc(CCc3ccccc3)c(=O)n(C)c2n1	14.1µM*	x	x	x	x	x
NC(=O)Cn1nnc(-c2ccc(NC(=O)c3ccc(F)cc3)cc2)n1	14.1µM*	u	u	u	u	u
CCOc1ccc(C(=O)Nc2cc(-c3cn4cccnc4n3)ccc2C)cc1OCC	x	x	x	x	-16.0%	x
CC(O)c1nc2ccccc2n1C/C=C/c1ccccc1 (stereo not drawn)	-35.9%	3.6%	12.8%	-3.3%	3.7%	-2.0%
COc1cc(/C=C/c2cc(C(=O)O)c3ccccc3n2)ccc1OC(F)F	x	3.3%	u	3.16µM*	0.426µM*	3.16µM*
SMILES	SMN2 splice enh	ELG1 genotoxic	ELG1 repair inh	Rab9 prom act	FLuc counter	NPC1 promoter act
COC(=O)N/N=C/c1cc(C)n(-c2ccc(Br)cc2)c1C	x	2.4%	9.3%	15.8%	u	1.0%
CCOC(=O)c1nc(NNC(=O)c2ccc([N+](=O)[O-])cc2)sc1C	x	-14.9%	16.4µM*	-35.6%	-15.9%	-35.9%
O=C(COC(=O)c1ccccn1)NC12CC3CC(CC(C3)C1)C2	13.5%	-3.4%	2.3%	-6.4%	21.3µM*	0.4%
Nc1nc(SCCc2ccccc2)c2[nH]cnc2n1	-2.9%[9.22 µM]	x	x	x	x	x
Cc1ccc2c(c1)sc1nc(-c3cc4ccccc4oc3=O)cn12	-12.2%	x	x	x	0.426µM*	x
Cc1ccc(N2C(=O)CC(N3CCN(c4ccccn4)CC3)C2=O)cc1 (stereo not drawn)	4.5%	0.2%	-1.7%	-7.7%	1.2%	-1.8%
CC1=CC(=C2C(=O)c3ccccc3C2=O)C=C(C)O1	9.1%	19.7%	u	u	u	u
c1ccc(-c2noc(-c3cccnc3)n2)cc1	u	x	x	x	9.53µM*	x
C=CCOc1ccc2c(OC)c3ccoc3nc2c1OC	12.6µM*	u	u	2.4%	9.53µM*	21.9%
COc1ccccc1C/C(N)=N/OC(=O)c1ccc2c(c1)OCO2	-65.6%	0.2%	9.2%	0.9%	u	1.4%
COc1ccc(-n2c(C)n[nH]c2=O)cc1	-6.2%	1.6%	-13.2%	-3.3%	6.3%	-1.4%
O=C1c2ccccc2C(=O)C1c1ccc(O)cc1	-9.6%	0.1%	-4.2%	10.4%	u	-3.0%
Cc1ccc(C)c(N=Nc2nc3ccccc3n2C)c1	u	u	u	2µM*	0.953µM*	3.16µM*
COc1ccc(-n2c(C)cc(/C=C3\SC(=S)N(Cc4ccco4)C3=O)c2C)cc1	0.8%[1.84 µM]	2.5%	u	u	u	17.8%
O=C(NC(=S)Nc1ccc(O)cc1)c1ccccc1Cl	u	u	u	3.98µM*	u	u
CSc1ccccc1OCc1cc(C(=O)N(C)Cc2nonc2C)no1	x	u	u	2µM*	13.5µM*	2.24µM*
O/N=C/c1nc2cc(Cl)ccc2o1	19.4%	3.4%	25.5%	3.7%	-9.7%	7.8%
CC(=O)Nc1cccc(OCC(O)Cn2c(C)nc3ccccc32)c1 (stereo not drawn)	-39.6%	-7.0%	u	-5.1%	-1.9%	-2.0%
CNC(=S)N/N=C/c1ccc(N(C)C)cc1	x	u	u	2.82µM*	u	3.55µM*
Oc1ccc2ccccc2c1/C=N/Nc1ccccc1	u	u	u	-0.1%	6.01µM*	0.0%
O=C(Nc1cc(Cl)cc(Cl)c1)c1cnn2cccnc12	8.2%	5.0%	u	19.6%	-12.6%	2.2%
COc1cc(/C=C2\SC(=S)N(CC(=O)O)C2=O)ccc1OC(=O)c1ccco1	x	1.5%	11.1%	-0.2%	7.57µM*	u
CCN(CC)CCCNC(=O)c1ccc2c3n(nc2c1)-c1ccc(Cl)cc1CO3	x	u	u	0.891µM*	u	u
O=C(Nc1ccccc1Cl)OC1CCCCC1	x	4.4%	u	11.0%	23.9µM*	-1.5%

Assay outcomes as filed in PubChem.
